Test results from the supplement of paper PMC9262897, “Low-cost anti-mycobacterial drug discovery using engineered E. coli” (Nature Communications, 2022).
Where a name gives a salt, the structure may show the parent alone. ± gives the standard deviation of the averaged measurements.

Assays:
Assay in all cases: growth (OD600 after 10 h); higher = more growth (less inhibition)
[1] = system: E. coli TESEC Alr+ wild-type control; details: compound 0.1 mM; raw OD600 reference: median of DMSO wells 0.241, cell-free background 0.041
Procedure: (§1)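 TESEC Mtb Alr E. coli, or the Alr+ wild-type control, in 384-well plates with Prestwick library compounds at 0.1 mM and 1% DMSO, across arabinose induction levels of 1E3 to 1E7 nM. Growth is read as OD600 after 10 h at 37 °C in triplicate biological replicates.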

[2] = system: E. coli TESEC Mtb Asd; details: compound 0.1 mM
Procedure: (§2)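 TESEC E. coli strains in which the native enzyme is deleted and replaced by arabinose-inducible Mtb Asd, DapB, CysH or TrpD, each grown in its selective medium. Strains were screened against the Prestwick library at 0.1 mM and 1% DMSO in 384-well format at low and high arabinose induction. Growth is read as OD600 after 10 h in triplicate.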

[3] = system: E. coli TESEC Mtb DapB; details: compound 0.1 mM
Procedure: as §2

[4] = system: E. coli TESEC Alr+ wild-type control; details: compound 0.1 mM; raw OD600 reference: median of DMSO wells 0.49, cell-free background 0.052
Procedure: (§3)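 TESEC Mtb Alr E. coli (ΔaraC ΔtolC ΔentC Δalr ΔdadX, arabinose-inducible Mtb Alr) or the Alr+ wild-type control strain, grown in defined M9-fructose medium without D-alanine in 96-well plates with Prestwick library compounds at 0.1 mM and 1% DMSO. Low Alr induction is 0.1 µM arabinose and high induction is 10 mM arabinose.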

[5] = system: E. coli TESEC Mtb Alr; details: compound 0.1 mM
Procedure: as §3

[6] = system: E. coli TESEC Mtb Alr; details: compound 0.1 mM; remark: listed apart in the source
Procedure: as §1

[7] = arabinose induction (level): High, raw OD600 reference: median of DMSO wells 0.331, cell-free background 0.041
[8] = arabinose induction (level): Low, raw OD600 reference: median of DMSO wells 0.417, cell-free background 0.041
[9] = arabinose induction (level): High, raw OD600 reference: median of DMSO wells […], cell-free background 0.041
[10] = arabinose induction (level): Low, raw OD600 reference: median of DMSO wells 0.227, cell-free background 0.041
[11] = arabinose 100 nM, raw OD600 reference: median of DMSO wells 0.413, cell-free background 0.052
[12] = arabinose 10000000 nM, raw OD600 reference: median of DMSO wells […], cell-free background 0.052
[13] = arabinose 1000 nM, raw OD600 reference: median of DMSO wells 0.294, cell-free background 0.041
[14] = arabinose 10000 nM, raw OD600 reference: median of DMSO wells 0.264, cell-free background 0.041
[15] = arabinose 100000 nM, raw OD600 reference: median of DMSO wells 0.201, cell-free background 0.041
[16] = arabinose 1000000 nM, raw OD600 reference: median of DMSO wells 0.193, cell-free background 0.041
[17] = arabinose 10000000 nM, raw OD600 reference: median of DMSO wells 0.146, cell-free background 0.041

SMILES | growth [1] | growth [2, 7] | growth [2, 8] | growth [3, 9] | growth [3, 10] | growth [4] | growth [5, 11] | growth [5, 12] | growth [6, 13] | growth [6, 14] | growth [6, 15] | growth [6, 16] | growth [6, 17]
CC(=O)OCC(=O)[C@@]1(OC(C)=O)[C@@H](C)C[C@H]2[C@@H]3C[C@H](F)C4=CC(=O)C=C[C@]4(C)[C@@]3(F)[C@@H](O)C[C@@]21C [Diflorasone Diacetate] | 0.159 ± 0.0032 | 0.263 ± 0.03 | 0.228 ± 0.008 | 0.198 ± 0.03 | 0.221 ± 0.0089 | 0.398 ± 0.015 | 0.394 ± 0.014 | 0.289 ± 0.0096 | – | – | – | – | –
CN1CCN(c2c(F)cc3c(=O)c(C(=O)O)cn(CCF)c3c2F)CC1 [Fleroxacin] | 0.0517 ± 0.002 | 0.0848 ± 0.0081 | 0.0766 ± 0.014 | 0.0682 ± 0.001 | 0.0599 ± 0.003 | 0.0565 ± 0.002 | 0.0555 ± 0.0013 | 0.05217 ± 5.8e-05 | – | – | – | – | –
O=c1[nH]c(=O)n([C@H]2C[C@H](O)[C@@H](CO)O2)cc1I [Idoxuridine] | 0.2463 ± 0.002 | 0.257 ± 0.057 | 0.276 ± 0.032 | – | – | – | 0.369 ± 0.032 | 0.376 ± 0.021 | 0.285 ± 0.0078 | 0.268 ± 0.012 | 0.206 ± 0.0098 | 0.203 ± 0.0061 | 0.15 ± 0.0075
CC(C)/N=c1\cc2n(-c3ccc(Cl)cc3)c3ccccc3nc-2cc1Nc1ccc(Cl)cc1 [Clofazimine] | 0.158 ± 0.004 | 0.247 ± 0.053 | 0.337 ± 0.11 | – | – | – | 0.395 ± 0.031 | 0.06873 ± 0.00031 | 0.231 ± 0.016 | 0.154 ± 0.037 | 0.225 ± 0.023 | 0.0638 ± 0.0033 | 0.168 ± 0.013
CC(=O)SCC(Cc1ccccc1)C(=O)NCC(=O)OCc1ccccc1 (configuration not stated) [Racecadotril] | 0.183 ± 0.0055 | 0.28 ± 0.053 | 0.215 ± 0.013 | – | – | – | 0.398 ± 0.0054 | 0.298 ± 0.0095 | 0.26 ± 0.016 | 0.241 ± 0.011 | 0.23 ± 0.022 | 0.132 ± 0.0014 | 0.189 ± 0.0054
CC[C@H](C)C(=O)O[C@H]1C[C@@H](C)C=C2C=C[C@H](C)[C@H](CC[C@@H]3C[C@@H](O)CC(=O)O3)[C@H]21 [Lovastatin] | 0.256 ± 0.0052 | 0.276 ± 0.026 | 0.35 ± 0.065 | – | – | – | 0.43 ± 0.018 | 0.148 ± 0.042 | 0.307 ± 0.01 | 0.0518 ± 0.002 | 0.21 ± 0.017 | 0.0567 ± 0.013 | 0.139 ± 0.0042
CCCCC(CC)CN1CN(CC(CC)CCCC)CC(C)(N)C1 (configuration not stated) [Hexetidine] | 0.219 ± 0.015 | 0.309 ± 0.022 | 0.373 ± 0.059 | 0.218 ± 0.018 | 0.225 ± 0.033 | 0.0454 ± 0.00058 | 0.173 ± 0.21 | 0.0486 ± 0.0013 | – | – | – | – | –
Cn1nnc2c(C(N)=O)ncn2c1=O [Temozolomide] | 0.241 ± 0.006 | 0.225 ± 0.0049 | 0.305 ± 0.022 | – | – | – | 0.423 ± 0.011 | 0.35 ± 0.01 | 0.289 ± 0.0045 | 0.248 ± 0.0082 | 0.208 ± 0.018 | 0.163 ± 0.0073 | 0.134 ± 0.0048
CN(C)CCC(c1ccc(Br)cc1)c1ccccn1 (configuration not stated) [Brompheniramine maleate] | 0.218 ± 0.0069 | 0.179 ± 0.0086 | 0.302 ± 0.079 | 0.179 ± 0.01 | 0.253 ± 0.025 | 0.45 ± 0.043 | 0.398 ± 0.011 | 0.339 ± 0.02 | – | – | – | – | –
Clc1ccc2c(c1)C(N1CCNCC1)=Nc1ccccc1O2 [Amoxapine] | 0.162 ± 0.0094 | 0.178 ± 0.01 | 0.201 ± 0.0093 | 0.159 ± 0.03 | 0.173 ± 0.041 | 0.43 ± 0.061 | 0.396 ± 0.005 | 0.291 ± 0.023 | – | – | – | – | –
C[n+]1ccccc1/C=N/O [Pralidoxime chloride] | 0.253 ± 0.0089 | 0.476 ± 0.013 | 0.455 ± 0.046 | 0.223 ± 0.011 | 0.284 ± 0.0069 | 0.605 ± 0.018 | 0.407 ± 0.018 | 0.323 ± 0.015 | – | – | – | – | –
O=C(CCCCCCC(=O)Nc1ccccc1)NO [Vorinostat] | 0.253 ± 0.0073 | 0.195 ± 0.028 | 0.335 ± 0.061 | – | – | – | 0.415 ± 0.01 | 0.3 ± 0.021 | 0.295 ± 0.0062 | 0.238 ± 0.0041 | 0.164 ± 0.012 | 0.153 ± 0.0023 | 0.124 ± 0.011
CC(=O)Nc1nnc(S(N)(=O)=O)s1 [Acetazolamide] | 0.249 ± 0.017 | 0.361 ± 0.014 | 0.394 ± 0.051 | 0.211 ± 0.015 | 0.253 ± 0.077 | 0.436 ± 0.042 | 0.408 ± 0.011 | 0.317 ± 0.05 | – | – | – | – | –
CCN(CC)CCOC(=O)C(c1ccccc1)C1CCCCC1 (configuration not stated) [Drofenine hydrochloride] | 0.149 ± 0.0031 | 0.119 ± 0.0039 | 0.271 ± 0.017 | – | – | – | 0.407 ± 0.019 | 0.168 ± 0.058 | 0.203 ± 0.017 | 0.218 ± 0.0035 | 0.16 ± 0.0022 | 0.0678 ± 0.00092 | 0.1432 ± 0.00046
CCCN[C@H]1CCc2nc(N)sc2C1 [Pramipexole dihydrochloride] | 0.237 ± 0.0095 | 0.262 ± 0.068 | 0.334 ± 0.02 | – | – | – | 0.406 ± 0.013 | 0.363 ± 0.012 | 0.289 ± 0.004 | 0.258 ± 0.0086 | 0.207 ± 0.015 | 0.191 ± 0.01 | 0.15 ± 0.0057
CC(C(O)c1ccc(O)cc1)N1CCC(Cc2ccccc2)CC1 (configuration not stated) [Ifenprodil tartrate] | 0.195 ± 0.018 | 0.313 ± 0.065 | 0.427 ± 0.028 | 0.1878 ± 0.00062 | 0.227 ± 0.036 | 0.453 ± 0.037 | 0.409 ± 0.011 | 0.312 ± 0.0043 | – | – | – | – | –
CC(C)(C)NC(=O)[C@H]1CC[C@H]2[C@@H]3CC[C@H]4NC(=O)C=C[C@]4(C)[C@H]3CC[C@]12C [Finasteride] | 0.121 ± 0.003 | 0.308 ± 0.064 | 0.268 ± 0.064 | 0.183 ± 0.0049 | 0.228 ± 0.006 | 0.351 ± 0.011 | 0.366 ± 0.022 | 0.182 ± 0.03 | – | – | – | – | –
OC(CCN1CCCCC1)(c1ccccc1)C1CCCCC1 (configuration not stated) [Trihexyphenidyl-D,L Hydrochloride] | 0.222 ± 0.012 | 0.299 ± 0.04 | 0.43 ± 0.071 | – | – | – | 0.4127 ± 0.0033 | 0.324 ± 0.024 | 0.316 ± 0.019 | 0.265 ± 0.012 | 0.194 ± 0.0034 | 0.147 ± 0.0092 | 0.164 ± 0.0019
COc1ccc2c(c1)N(C[C@H](C)CN(C)C)c1ccccc1S2 [Methotrimeprazine maleat salt] | 0.187 ± 0.0042 | 0.131 ± 0.0046 | 0.2312 ± 0.0023 | 0.1934 ± 0.0013 | 0.211 ± 0.012 | 0.477 ± 0.023 | 0.402 ± 0.0072 | 0.282 ± 0.02 | – | – | – | – | –
CC#C[C@]1(O)CC[C@H]2[C@@H]3CCC4=CC(=O)CCC4=C3[C@@H](c3ccc(N(C)C)cc3)C[C@@]21C [Mifepristone] | 0.142 ± 0.0098 | 0.241 ± 0.077 | 0.216 ± 0.015 | 0.199 ± 0.0078 | 0.236 ± 0.013 | 0.337 ± 0.037 | 0.411 ± 0.009 | 0.116 ± 0.012 | – | – | – | – | –
NS(=O)(=O)c1cc2c(cc1Cl)NC(CC1CCCC1)NS2(=O)=O (configuration not stated) [Cyclopenthiazide] | 0.236 ± 0.0074 | 0.377 ± 0.063 | 0.314 ± 0.053 | 0.212 ± 0.0077 | 0.214 ± 0.0079 | 0.513 ± 0.035 | 0.375 ± 0.011 | 0.356 ± 0.0061 | – | – | – | – | –
NC(CO)C(=O)NNCc1ccc(O)c(O)c1O (configuration not stated) [Benserazide hydrochloride] | 0.0616 ± 0.0013 | 0.186 ± 0.018 | 0.186 ± 0.0073 | 0.185 ± 0.023 | 0.227 ± 0.024 | 0.465 ± 0.036 | 0.337 ± 0.069 | 0.148 ± 0.03 | – | – | – | – | –
CCN(CC)CCOC(=O)C(c1ccccc1)c1ccccc1 [Adiphenine hydrochloride] | 0.222 ± 0.0088 | 0.197 ± 0.033 | 0.382 ± 0.069 | 0.165 ± 0.0095 | 0.223 ± 0.046 | 0.494 ± 0.04 | 0.414 ± 0.0051 | 0.313 ± 0.051 | – | – | – | – | –
